This is a sample that favours compounds with a hit; in the whole collection about 1.2% have one here.
Platelet DG rel: modulates dense granule release in human platelets | human platelet-rich plasma, SFLLRN dense granule ATP release, luminescence | inhibition, %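 (compounds screened at 7.5 µM in platelet-rich plasma)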 | 0.22% of 300,000 active;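 active = mean replicate score, as percent of positive control, at or above 50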
beta cell repl: MIN6 beta-cell proliferation induction | MIN6 cells proliferation, ATPlite luminescence, 48 h; cells starved in 0.2% serum; 100% = growth in 10% serum | proliferation, % at 10 µM | 0.29% of 330,000 active | AID 2380;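 active = compounds whose signal lies at least 3.5 SD above the mean of all wells on their plate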
NTR1 ag: activates human neurotensin receptor 1; P30989; NTR1-U2OS beta-arrestin-GFP spot imaging, agonist mode; activation, % at 20 µM; 0.17% of 330,000 active; AID 493036;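 active = activation at or above 40% of the spot to cytoplasm intensity ratio, with at least 20 cells analyzed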
Target sequence (P30989 whole entry, looked up): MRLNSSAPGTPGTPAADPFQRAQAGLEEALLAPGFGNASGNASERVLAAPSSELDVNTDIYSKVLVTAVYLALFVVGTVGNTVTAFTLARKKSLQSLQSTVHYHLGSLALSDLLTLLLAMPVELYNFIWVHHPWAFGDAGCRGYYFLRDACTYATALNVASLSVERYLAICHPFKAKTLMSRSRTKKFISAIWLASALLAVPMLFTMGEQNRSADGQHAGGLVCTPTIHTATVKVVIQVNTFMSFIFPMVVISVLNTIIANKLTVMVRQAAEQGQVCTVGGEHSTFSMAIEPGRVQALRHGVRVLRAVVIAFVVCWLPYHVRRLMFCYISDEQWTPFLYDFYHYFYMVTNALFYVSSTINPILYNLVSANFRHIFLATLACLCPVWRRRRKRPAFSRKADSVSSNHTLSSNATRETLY
GRK2 inh: human GRK2 inhibition via aptamer displacement; AID 488847; 0.59% of 330,000 active; inhibition of aptamer binding, % at 10 µM; bead flow cytometry, FAM-aptamer displacement from GRK2;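 active = inhibition of aptamer binding above 40%, roughly 3 SD of noise, on plates passing a quality check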;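 also: median bead fluorescence of bound FAM aptamer so fluorescent compounds give negative values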
GRK2 inh confirm: confirmation of human GRK2 inhibitors displacing RNA aptamer; AID 504451; aptamer displacement, % at 10 µM; 4% of 2,000 active; bead-bound GRK2, FAM-aptamer displacement, flow cytometry; shares compounds with GRK2 inh;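 active = aptamer displacement above 40%, near three times the noise of non-fluorescent compounds, on plates passing quality checks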;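 also: negative values mostly reflect intrinsic compound fluorescence rather than true enhancement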
Aptamer quench: fluorescent aptamer quenching in GRK2 counter-screen dose response | shares compounds with GRK2 inh | Fluorescent RNA aptamer beads, flow cytometry; stronger effect = higher value | fluorescence change (kMESF span), kMESF (no concentration beside the values) | 110 tested, under 10 active | AID 504521;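 active = compounds whose bead fluorescence drops by more than 37 kMESF across the dose range, marking them as dye quenchers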
Aptamer quench SP: quenches fluorescent RNA aptamer, GRK2 hit artifact; shares compounds with GRK2 inh; Carboxyfluorescein RNA aptamer on beads, flow cytometry quenching; stronger effect = lower value; fluorescence response (% of DMSO), % at 10 µM; 2,000 tested, under 10 active;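 active = compounds that quench the bead-bound fluorescent RNA probe, cutting fluorescence to under half of the solvent control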;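 also: counterscreen run without GRK2 so only probe quenching by compound is measured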
GRK2 CP2: confirmation of human GRK2 inhibitors binding RNA aptamer site. 360 tested, under 10 active. inhibition of aptamer binding, % at 10 µM. AID 504782. shares compounds with GRK2 inh. bead-bound GRK2, FAM-aptamer displacement, flow cytometry;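 active = inhibition of aptamer binding above 40%, about triple the noise seen with nonglowing compounds, on plates passing quality control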;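 also: negative values mostly come from compounds that fluoresce themselves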
FAM quench SP: counter-screen for GRK2 binding hits: quenchers of fluorescent RNA aptamer; carboxyfluorescein RNA aptamer beads, flow cytometry quenching; stronger effect = lower value; 360 tested, under 10 active; fluorescence response vs DMSO, % at 10 µM; shares compounds with GRK2 inh;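 active = response vs DMSO under 50%, meaning signal dropped by over half, treated as fluorescence quencher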;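 also: labelled aptamer on streptavidin beads without GRK2 as a quench counter-screen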
Of the large screens only hits and unclear results are named; the others gave an inactive call (follow-up assays come after a bar, where shown).

O=c1cc(CN2CCN(Cc3ccc(F)cc3)C(CCO)C2)[nH]c2ccccc12 (configuration not stated)	GRK2 inh 41.0 | GRK2 CP2 inactive | FAM quench SP inactive
O=C(O)C1CC=CCC1C(=O)NCc1ccccc1 (configuration not stated)	none
O=C(COc1ccc(/C=N/NC(=O)c2cc3ccccc3o2)cc1Cl)Nc1ccccc1	GRK2 inh 54.0 | GRK2 inh confirm inactive | Aptamer quench SP inactive
CC1=C(C(=O)OCc2ccccc2)C(c2ccccc2)NC(=O)N1 (configuration not stated)	none
O=C(CS(=O)(=O)c1ccccc1)N1CCc2ccccc21	none
CCC1(CC)Cc2ccccc2C(=C(C#N)C#N)N1	none
O=C(/C=C/c1ccco1)NCc1ccco1	GRK2 inh 60.0 | GRK2 inh confirm inactive | Aptamer quench SP inactive
COc1ccc(C2=NO[C@@H]3C(=O)N(c4cccc(C)c4C)C(=O)[C@H]23)cc1OC	none | GRK2 CP2 inactive | FAM quench SP inactive
COc1ccc(OC)c(NC(=O)CCS(=O)(=O)c2cc3c(cc2C)NC(=O)CO3)c1	none | GRK2 CP2 inactive | FAM quench SP inactive
O=C(CCS(=O)(=O)c1ccc(Br)s1)N1CCc2ccccc21	none | GRK2 inh confirm inactive | Aptamer quench inactive | Aptamer quench SP inactive
Cc1ccccc1NC(=O)CCC(=O)N/N=C/c1ccncc1	none
CCc1ccc(S(=O)(=O)NCC2(N3CCOCC3)CCCCC2)cc1	none (no result: Platelet DG rel)
COc1ccc(C2=NO[C@@H]3C(=O)N(c4ccc(C)cc4C)C(=O)[C@H]23)cc1OC	none | GRK2 CP2 inactive | FAM quench SP inactive
COc1ccc2nc(NC(=O)CSc3nnnn3C3CCCCC3)sc2c1	GRK2 inh 51.0 | GRK2 inh confirm inactive | Aptamer quench SP inactive
O=C(NCc1ccccc1)c1cccc(NC(=O)C2CCCC2)c1	none (no result: Platelet DG rel, beta cell repl, NTR1 ag, GRK2 inh) | GRK2 inh confirm inactive | Aptamer quench SP inactive
COC(=O)c1cc(S(=O)(=O)NCc2ccc(Br)cc2)c[nH]1	none
CC(C)Cc1cc(C(=O)Nc2ccc3c(c2)OCO3)no1	GRK2 inh 74.0 | GRK2 inh confirm inactive | Aptamer quench SP inactive
O=C(c1cccc(F)c1)N1CCN(c2cccc(C(F)(F)F)c2)CC1	GRK2 inh 60 | GRK2 inh confirm inactive | Aptamer quench SP inactive
Cc1onc(-c2ccccc2Cl)c1C(O)c1ccc(F)cc1 (configuration not stated)	none
Cc1ccc(-c2nc(CS(=O)(=O)CC(=O)N3CCCCCC3)c(C)o2)cc1	GRK2 inh 73.0 | GRK2 inh confirm inactive | Aptamer quench SP inactive
COc1ccc(CCNC(=O)CS(=O)(=O)Cc2nc(-c3ccccc3Cl)oc2C)cc1OC	GRK2 inh 66.0 | GRK2 inh confirm inactive | Aptamer quench SP inactive | GRK2 CP2 inactive | FAM quench SP inactive
O=C(NCc1cccnc1)C1CC(c2ccccc2Cl)=NO1 (configuration not stated)	none (no result: GRK2 inh)
O=C(OCc1nnc(-c2ccccc2)o1)c1cc(S(=O)(=O)N2CCOCC2)ccc1F	none
COc1ccccc1NC(=O)CCC(=O)OCc1ccc(Cl)cc1	GRK2 inh 97 | GRK2 inh confirm inactive | Aptamer quench SP inactive
Cc1cc(=O)[nH]c(SCc2cccc3ccccc23)n1	none | GRK2 inh confirm inactive | Aptamer quench SP inactive
O=C(c1ccc(F)cc1)N1CCCC(C(=O)N2CCc3ccccc3C2)C1 (configuration not stated)	none
CCOC(=O)N1CCN(C(=O)COC(=O)C2CCN(S(=O)(=O)c3ccc(C)c(C)c3)CC2)CC1	none
COc1cc(C(=O)NCCCN2CCCC2=O)cc(OC)c1OC	GRK2 inh 94 | GRK2 inh confirm inactive | Aptamer quench SP inactive
O=C(NCc1ccccc1F)C1CCCN(S(=O)(=O)N2CCOCC2)C1 (configuration not stated)	none | GRK2 inh confirm inactive | Aptamer quench SP inactive
O=P(c1ccccc1)(c1ccccc1)c1cc(S(=O)(=O)O)ccc1O	GRK2 inh 74 | GRK2 inh confirm 52 | Aptamer quench inactive | Aptamer quench SP inactive
CCN(CC(=O)Nc1ccc(OC)cc1)C(=O)Cc1ccsc1	none (no result: Platelet DG rel)
CCCN(C(=O)/C=C/c1nc2ccccc2s1)C1CCS(=O)(=O)C1 (configuration not stated)	none (no result: Platelet DG rel)
